Our source for the growth values is PubChem BioAssay (NCI).

Some test systems named below: SR leukemia; RPMI-8226 leukemia; OVCAR-8 ovarian; OVCAR-5 ovarian; OVCAR-4 ovarian; SK-OV-3 ovarian; IGROV1 ovarian; OVCAR-3 ovarian; HS 578T breast; NCI/ADR-RES ovarian.
Experiment in all cases: NCI-60 one-dose screen, 48 h (100 = growth as untreated, 0 = no growth, -100 = all killed)
Holding throughout (details): 10 µM unless noted

Compounds without any hit were thinned out: in the full panel of roughly 83,000, 20% have a hit.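 Values shown are percent growth following 48 h exposure of cells in 96-well plates to a single concentration of compound; below 10 was considered active.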 Values without a mark were called inactive. Calls of active or inactive are those of the source.

With `CN1CCN(Cc2ccc(NC(=O)c3nc4ccc5[nH]ncc5c4c4c3CCC4)cc2C(F)(F)F)CC1`, the growth with SR leukemia is -31.6% (active); with RPMI-8226 leukemia it was -37% (active); in the assay on OVCAR-8 ovarian, -53.8% (active); with OVCAR-5 ovarian, 3.19% (active); in the assay with OVCAR-4 ovarian, 68.3%; in the assay with SK-OV-3 ovarian, 93.8%. Moreover, the growth with IGROV1 ovarian was -80.9% (active); in the assay on OVCAR-3 ovarian, -91.3% (active); in the assay on HS 578T breast, 85.9%; in the assay with NCI/ADR-RES ovarian, -40.8% (active).
In the case of `CCCCCCCCCCCCCCCCCCNC(=O)[C@H]1CSC(c2cccs2)N1` (stereo not given in full), the growth in the assay on SR leukemia is -41.2% (active); in the assay with RPMI-8226 leukemia it was -51.1% (active); with OVCAR-8 ovarian it was -23% (active); with OVCAR-5 ovarian, -54.1% (active); in the assay with OVCAR-4 ovarian it was 42.2%; in the assay on SK-OV-3 ovarian, 39.7%. The growth with IGROV1 ovarian was 2.04% (active); in the assay with OVCAR-3 ovarian, -17.3% (active); in the assay on HS 578T breast, -31.7% (active); in the assay on NCI/ADR-RES ovarian, -45.3% (active).
With `COc1ccc(/C=C2\Oc3cc(OCCCN4CCCC4)ccc3C2=O)c(OC)c1`, the growth in the assay with SR leukemia was -26.5% (active); in the assay on RPMI-8226 leukemia, 66.9%; in the assay with OVCAR-8 ovarian, 80%; in the assay on OVCAR-5 ovarian it was 100%; in the assay with OVCAR-4 ovarian it was 90.3%; with SK-OV-3 ovarian, 110%. In addition, the growth with IGROV1 ovarian was 88.2%; with OVCAR-3 ovarian it was 97.4%; in the assay with HS 578T breast it was 94.5%; in the assay on NCI/ADR-RES ovarian, 91%.
With `c1ccc(Nc2nc(Nc3ccccc3)nc(Nc3ccccc3)n2)cc1`, the growth in the assay on SR leukemia was 69.8%; in the assay with RPMI-8226 leukemia it was 74.5%; in the assay on OVCAR-8 ovarian, 92.2%; in the assay with OVCAR-5 ovarian it was 97.1%; with OVCAR-4 ovarian, 81.2%; with SK-OV-3 ovarian, 92.7%. The growth in the assay with IGROV1 ovarian was 62.5%; in the assay with OVCAR-3 ovarian, 96.4%; in the assay with HS 578T breast, 107%; in the assay on NCI/ADR-RES ovarian, 77.9%.
Regarding `Nc1cccc(-c2nc3sccn3c2-c2ccnc(NCCNS(=O)(=O)c3ccc(C(F)(F)F)cc3)n2)c1`, the growth is 35.4% in the assay with SR leukemia; 61.7% with RPMI-8226 leukemia; 38.3% in the assay on OVCAR-8 ovarian; 90.5% in the assay with OVCAR-5 ovarian; 43.2% with OVCAR-4 ovarian; 53.5% in the assay on SK-OV-3 ovarian. Moreover, the growth in the assay with IGROV1 ovarian is 36.3%; with OVCAR-3 ovarian, 53.4%; in the assay with HS 578T breast it was -15.1% (active); in the assay with NCI/ADR-RES ovarian, 71.5%.
Take `Nc1nc(=O)c2ccccc2s1`: the growth was 109% in the assay with SR leukemia; 94.8% in the assay on RPMI-8226 leukemia; 121% with OVCAR-8 ovarian; 99.6% in the assay with OVCAR-5 ovarian; 125% with OVCAR-4 ovarian; 104% in the assay with SK-OV-3 ovarian. The growth was 122% in the assay with IGROV1 ovarian, 131% in the assay on OVCAR-3 ovarian, 112% with HS 578T breast and 113% with NCI/ADR-RES ovarian.
For the compound `C=C1C(=O)O[C@H]2[C@H]1CC/C(Cn1cc(CNC(=O)/C=C/c3c[nH]c4ccccc34)nn1)=C\CC[C@@]1(C)O[C@@H]21`, the growth was 56.6% with SR leukemia; 13% in the assay on RPMI-8226 leukemia; 98.9% in the assay on OVCAR-8 ovarian; 114% with OVCAR-5 ovarian; 100% with OVCAR-4 ovarian; 103% with SK-OV-3 ovarian. In addition, the growth in the assay on IGROV1 ovarian was 86.2%; in the assay on OVCAR-3 ovarian it was 30.5%; with HS 578T breast it was 95.4%; in the assay on NCI/ADR-RES ovarian, 108%.
`CN1CCN(CCCOc2ccc3nc(Nc4ccc(Cl)c(C(F)(F)F)c4)ccc3c2)CC1`: the growth in the assay with SR leukemia is 2.08% (active); in the assay with RPMI-8226 leukemia, 18.1%; in the assay on OVCAR-8 ovarian, 73.6%; with OVCAR-5 ovarian, 72.1%; with OVCAR-4 ovarian it was 66.6%; in the assay on SK-OV-3 ovarian it was 91.4%. Further, the growth was 46.2% with IGROV1 ovarian, 59.3% with OVCAR-3 ovarian, 46% in the assay on HS 578T breast and 62.8% with NCI/ADR-RES ovarian.
With `CC(C)C(C(=O)NCCN1CCOCC1)N1C(=O)/C(=C/c2ccc(Br)cc2)SC1=S` (stereo not given), the growth with SR leukemia is 111%; in the assay with RPMI-8226 leukemia, 98%; in the assay with OVCAR-8 ovarian, 108%; with OVCAR-5 ovarian it was 102%; in the assay on OVCAR-4 ovarian it was 105%; in the assay with SK-OV-3 ovarian, 112%. Also, the growth in the assay with IGROV1 ovarian was 108%; with OVCAR-3 ovarian, 104%; in the assay with HS 578T breast it was 95.1%; in the assay with NCI/ADR-RES ovarian it was 96.7%.
Take `COc1ccc(Cn2cc3c(c2-c2cc(OC)c(OC)c(OC)c2)CCc2cnoc2-3)cc1`: the growth was 13.1% in the assay with SR leukemia; 23.4% in the assay with RPMI-8226 leukemia; 34.6% with OVCAR-8 ovarian; 47.7% in the assay with OVCAR-5 ovarian; 22.6% in the assay with OVCAR-4 ovarian; -0.435% (active) in the assay on SK-OV-3 ovarian. Moreover, the growth is 7.18% (active) in the assay with IGROV1 ovarian, -5.4% (active) with OVCAR-3 ovarian, 15.9% in the assay with HS 578T breast and 20.1% in the assay with NCI/ADR-RES ovarian.
On to `COc1ccc(S(=O)(=O)NCCCNc2nccc(-c3c(-c4cccc([N+](=O)[O-])c4)nc4sccn34)n2)cc1`, for which the growth with SR leukemia is 53.5%; with RPMI-8226 leukemia it was 11.5%; in the assay on OVCAR-8 ovarian, 29.8%; in the assay with OVCAR-5 ovarian, 98.7%; in the assay with OVCAR-4 ovarian, 29.2%; in the assay on SK-OV-3 ovarian, 89.6%. For the same compound, the growth is 40.1% in the assay with IGROV1 ovarian, 41.2% with OVCAR-3 ovarian, 65.9% in the assay with HS 578T breast and 22.9% with NCI/ADR-RES ovarian.
On to `CCN1C(=O)N(CC)C2C1NN=c1s/c(=C\c3cccnc3)c(=O)n12` (stereo not given), for which the growth with SR leukemia was 15.1%; in the assay on RPMI-8226 leukemia, 47.5%; with OVCAR-8 ovarian, 35.8%; in the assay with OVCAR-5 ovarian it was 42.1%; in the assay on OVCAR-4 ovarian it was 44.1%; in the assay with SK-OV-3 ovarian, 42.7%. In addition, the growth with IGROV1 ovarian is 30.7%; in the assay with OVCAR-3 ovarian it was -22.9% (active); with HS 578T breast it was 19.7%; in the assay on NCI/ADR-RES ovarian it was 16.2%.
As to `O=[N+]([O-])c1cnc(Sc2ccncn2)s1`, the growth in the assay on SR leukemia is -69.7% (active); in the assay with RPMI-8226 leukemia it was -64.1% (active); in the assay on OVCAR-8 ovarian it was 73.3%; in the assay with OVCAR-5 ovarian, 94.1%; in the assay with OVCAR-4 ovarian, 53.9%; with SK-OV-3 ovarian it was 114%. Besides, the growth in the assay with IGROV1 ovarian was -80.7% (active); with OVCAR-3 ovarian, -95.5% (active); in the assay on HS 578T breast, 58%; with NCI/ADR-RES ovarian, 67%.
On to `Cc1ccc(-c2csc(NC(=O)CCCCl)n2)cc1`, for which the growth with SR leukemia is 84.4%; with RPMI-8226 leukemia it was 82.7%; in the assay with OVCAR-8 ovarian, 106%; with OVCAR-5 ovarian it was 94.6%; with OVCAR-4 ovarian, 90.7%; with SK-OV-3 ovarian it was 105%. Also, the growth with IGROV1 ovarian was 95%; in the assay on OVCAR-3 ovarian, 101%; in the assay with HS 578T breast, 105%; in the assay on NCI/ADR-RES ovarian it was 101%.
